Assay results: PubChem BioAssay AID1851 (National Center for Advancing Translational Sciences (NCATS), 2009)
Values joined by “and” are separate entries in the source; they are usually repeats but may differ in a detail not shown here. Equal entries are not always repeated. Among all 16,000 compounds or so, about 2,600 (16%) were called active. About 20% were inconclusive and are not listed. Only a sample is shown. Unmarked numbers belong to inactive results. Calls come from the whole dose curve; as a rule, active = well fitted curve in the direction sought with a large enough effect; inconclusive = small, poorly fitted or top-dose-only effect, or effect the other way; inactive = no such curve, though single readings can be large or run the other way.

These compounds were tested against Cytochrome P450 2D6 (Homo sapiens) (UniProt P10635) (assay: Cytochrome panel assay with activity outcomes). Details: recombinant CYP, pro-luciferin dealkylation, luminescence, p450-cyp2d6; series mostly up to 57.1 µM; activity, negative = inhibition: at the top concentration.
% is set by controls: 0 for no effect and ±100 for the full control effect.

Chain of Cytochrome P450 2D6 (Homo sapiens) (P10635 whole entry, looked up): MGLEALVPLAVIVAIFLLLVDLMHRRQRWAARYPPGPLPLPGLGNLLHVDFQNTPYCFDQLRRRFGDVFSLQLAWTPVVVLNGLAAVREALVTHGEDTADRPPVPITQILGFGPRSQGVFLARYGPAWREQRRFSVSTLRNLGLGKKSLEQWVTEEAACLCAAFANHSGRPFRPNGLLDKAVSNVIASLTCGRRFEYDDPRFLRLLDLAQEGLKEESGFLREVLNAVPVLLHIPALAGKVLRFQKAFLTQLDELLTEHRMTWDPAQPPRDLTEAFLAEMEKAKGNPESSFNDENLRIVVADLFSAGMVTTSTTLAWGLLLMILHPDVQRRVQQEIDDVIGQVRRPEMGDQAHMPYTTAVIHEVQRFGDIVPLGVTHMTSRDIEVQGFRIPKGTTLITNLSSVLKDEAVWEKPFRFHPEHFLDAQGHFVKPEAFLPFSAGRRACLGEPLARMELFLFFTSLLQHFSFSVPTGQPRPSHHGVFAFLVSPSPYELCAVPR

| Compound | activity, negative = inhibition | AC50 |
| --- | --- | --- |
| Cc1cnc(CNc2ncnc3ccc(-c4ccccc4Cl)cc23)cn1 |  | 15.8 µM (active) |
| CCNc1ncc2nc(-c3cc(F)cc(F)c3)c(=O)n(CCc3ccccc3)c2n1 |  | 15.8 µM (active) |
| Cc1ccccc1-c1nccc(NCc2cccs2)n1 |  | 2.51 µM (active) |
| Nc1ccccc1N=Nc1c(S(=O)(=O)O)cc2cc(S(=O)(=O)O)cc(O)c2c1O | -13.1% [at 11.4 µM] |  |
| Clc1ccccc1-c1ccc2ncnc(NCc3cccnc3)c2c1 |  | 6.31 µM (active) |
| N#Cc1cccc(-c2nc(NCc3cccnc3)c3ccccc3n2)c1 | -8.94% |  |
| CNc1ccnc(-c2ccccc2C)n1 | -4.81% |  |
| CCn1c(=O)c2c(O)cc(=O)oc2c2ccccc21 | 9.72% |  |
| O=S(=O)(O)c1cc(O)c2c(O)c(N=Nc3cccc4ccccc34)c(S(=O)(=O)O)cc2c1 | -16% [at 11.4 µM] |  |
| O=C1CCCC=C1[C@H](CCc1ccccc1)OC(=O)c1ccc(Br)cc1 | -4.24% [at 11.4 µM] |  |
| O=C(c1ccccc1-c1nc(-c2ccccc2)no1)N1CCOCC1 | -9.18% |  |
| CN(C)c1cc(=O)n2c(n1)SCCC2 | -8.3% |  |
| c1ccc(NN(Cc2cnccn2)c2ccccc2)cc1 | -16.2% [at 11.4 µM] |  |
| COc1ccc(C(=O)NCS(=O)(=O)c2ccc(C)cc2)cc1 | -15.2% |  |
| CC[C@@]1(O)C(=O)OCc2c1cc1n(c2=O)Cc2cc3c(CN(C)C)c(O)ccc3nc2-1 | -7.02% [at 11.4 µM] |  |
| CCCC(=O)NC(Nc1ccccc1F)C(Cl)(Cl)Cl (stereo not drawn) | -14.8% |  |
| CCOC(=O)Nc1ccc2c(c1)N(C(=O)CCN1CCN(C)CC1)c1ccccc1S2 | -21.6% |  |
| CCCN(CCO)Cc1ccc(F)c(Br)c1 |  | 7.94 µM (active) |
| CCN(CC)S(=O)(=O)c1ccc2c3c(cccc13)C(=O)S2 |  | 12.6 µM (active) |
| COC(=O)C(C(=O)OC)C(C[N+](=O)[O-])c1ccc(OC)c(OC)c1 (stereo not drawn) | 11.8% |  |
| N#C/C(=C(\O)C(=O)O)c1ccc(-c2cccc3ccccc23)cc1 | 14.5% [at 11.4 µM] |  |
| Cc1ccc(-n2c(-c3ccc(Br)cc3)c[n+]3c2CCc2ccc4cccnc4c2-3)cc1 |  | 1.41 µM (active) |
| O=C1NC(c2ccccc2)=NC1(NS(=O)(=O)c1ccccc1)C(F)(F)F (stereo not drawn) | 1.41% |  |
| O=C(Nc1cccc(F)c1)N1CCC2(CC1)CCN(C(=O)c1csnn1)CC2 | -19.8% |  |
| CCN(CC)Cc1nc2c(c(=O)[nH]1)C1(CCCC1)Cc1ccccc1-2 | -51.6% |  |

| Compound | activity, negative = inhibition | AC50 |
| --- | --- | --- |
| CCCc1c(OCCCOc2ccc(OCC(=O)O)cc2)ccc(CC=O)c1O | 10.9% |  |
| CN1CCN(C(=O)c2ccc(COc3ccc(C(C)(C)C)cc3)o2)CC1 |  | 4.47 µM (active) |
| C[C@@H](CCc1ccccc1)NC[C@H](O)c1ccc(O)c(C(N)=O)c1 |  | 3.98 µM (active) and 2 µM (active) |
| COc1ccc(CN(CCN(C)C)c2ccccn2)cc1 |  | 501 nM (active) and 126 nM (active) and 100 nM (active) |
| Cc1ccccc1OC/C(O)=C(\C#N)c1nc2ccccc2[nH]1 | 12.1% |  |
| COC(=O)c1nn(-c2ccccc2)c(-c2ccccc2)c1C(=O)c1ccccc1 | 18.4% |  |
| CCOC(=O)N1CCN(C(=O)CSCc2nc(-c3ccccc3F)oc2C)CC1 | 6.39% |  |
| Cc1nn(-c2ccc(Cl)cc2)c2sc(C(=O)c3c(N)n(C)c(=O)n(C)c3=O)cc12 | 22% |  |
| Clc1ccc2c(NCCNc3ccnc4cc(Cl)ccc34)ccnc2c1 | -10.3% [at 11.4 µM] |  |
| COc1ccc(NC(=O)C2CC(=O)NC3=C2C(=O)CC(C)(C)C3)cc1 (stereo not drawn) | 8.12% |  |
| O=S1(=O)C=C(SCc2cccc(Cl)c2)Nc2ccccc21 |  | 12.6 µM (active) |
| O=[N+]([O-])c1ccc2c(c1)Cc1cc(N=Cc3ccc4c(c3)OCO4)ccc1-2 | -11.6% [at 11.4 µM] |  |
| COc1ccc(COC(=O)N/N=C2/C[C@@H](O)[C@@H](O)[C@@H]3[C@@H]4C(=O)N([C@@H](C)c5ccccc5)C(=O)[C@H]4CC[C@H]23)cc1 | -3.9% [at 11.4 µM] |  |
| Cn1c(=O)n(CC#N)c2ccccc21 | 2.65% |  |
| N=C(N)CCNC(=O)[C@@H]1CCC(N)=N1 | 2.49% [at 11.4 µM] |  |
| CCN1CCN(C(=O)C2c3cc(OC)c(OC)cc3C(=O)N3CCc4ccccc4C23)CC1 (stereo not drawn) | 6.87% |  |
| Cc1cnn(CCC(=O)NNC(=S)Nc2cccc(Cl)c2)c1 | -13.5% |  |
| C=CCC(NCc1ccco1)c1ccc(OC)cc1 (stereo not drawn) |  | 5.01 µM (active) |
| Cc1ccc(NC(=O)CCN2C(=O)c3ccncc3C2=O)cc1 | 1.26% |  |
| Cc1cc(OCCn2cc(/C(N)=N/O)c3ccccc32)ccc1Cl |  | 3.98 µM (active) |
| Cc1ccc(NS(=O)(=O)c2cc(C(=O)N3CCc4ccccc4C3)ccc2Cl)cc1 | -24.1% |  |
| CCCc1nnc(SCC(=O)N2CCCCC2C)n1CCCOC (stereo not drawn) | 11.7% |  |
| Cn1cnnc1SCC(=O)OCN1C(=O)c2ccccc2C1=O | 21.6% |  |
| O=c1c(-c2ccc(F)cc2)nc2cnc(N3CCOCC3)nc2n1C1CC1 | 2.33% |  |
| NC1=NC(=O)/C(=C/c2cccs2)S1 | 20.3% |  |

| Compound | activity, negative = inhibition | AC50 |
| --- | --- | --- |
| O=C(CSc1nc(-c2ccccc2)nc2ccccc12)Nc1nccs1 | -12.9% |  |
| O=C(NCCCN1CCCC1=O)Nc1ccc(F)c(Cl)c1 | 0.447% |  |
| Cc1cccc(CNc2ncncc2-c2ccc(C(=O)N(C)C)cc2)c1 | -9.23% |  |
| Cc1nn(-c2ccccc2)c2c1C(c1ccc(O)c(O)c1)N1C(=N2)C(Nc2ccccc2)=Nc2ccccc21 (stereo not drawn) | -1.07% |  |
| CC1CC(C)CN(C/C=C/c2ccccc2[N+](=O)[O-])C1 (stereo not drawn) |  | 0.631 µM (active) |
| O=C(CCc1ccccc1)NCc1cccnc1 | -16.4% |  |
| CC(=O)NCCNc1ncnc2ccc(-c3c(C)noc3C)cc12 | -9.88% |  |
| COC(=O)c1cc(=O)[nH]c(=O)[nH]1 | -4.62% [at 11.4 µM] |  |
| Cc1ccc(C(=O)NNC(=O)c2cc3cc4ccccc4nc3s2)cc1 | 19.3% |  |
| O=C(Nc1cccc(F)c1)N1CCCC2(CCNCC2)C1 | -13.8% |  |
| CC(=O)Nc1ccc2c(c1)OCCO2 | 10.2% |  |
| Cn1c(-c2ccc(F)cc2)cnc1NCc1cccc(F)c1 |  | 0.0562 µM (active) |
| CC1Cc2ccccc2N1C(=O)CSc1nnnn1C(C)C (stereo not drawn) | -0.323% |  |
| Cc1nc2sccn2c(=O)c1Cl | 5.34% |  |
| CN(C)CCOC(=O)c1ccc(N)cc1 | 11.9% [at 11.4 µM] |  |
| CCCN=C(N)NCCC[C@H](N)C(=O)O |  | 7.94 µM (active) |
| CC1(C)C(=O)C(c2ccccc2)=C2CN3C(=O)N(CCc4ccccc4)C(=O)C3(Cc3ccc(C(F)(F)F)cc3)C=C21 (stereo not drawn) | 9.81% |  |
| Cc1ccc(S(=O)(=O)Nc2ccccc2C(=O)c2ccc(C)c(C)c2)cc1 | 2.37% [at 11.4 µM] |  |
| COc1ccc(NC(=O)CSc2nc(-c3ccc(C)cc3)cc(C(F)(F)F)c2C#N)cc1 | 15.8% |  |
| Cc1cc(Cl)ccc1OCC(=O)NCc1ccncc1 |  | 2.82 µM (active) |
| Cc1noc(C)c1-c1ccc2ncnc(NCc3cccs3)c2c1 |  | 20 µM (active) |
| [N-]=[N+]=Nc1ccc(C(=O)CSC[C@@H](NC(=O)CC[C@@H](N)C(=O)O)C(=O)NCC(=O)O)cc1 | -5.38% |  |
| CCCC[C@@H]1C[C@H]1C(NC(=O)c1cccs1)c1ccc(C(F)(F)F)cc1 (stereo partly drawn) | 3.39% |  |
| Nc1ccc(C(=O)N/N=C/c2ccccc2)cc1 | 7.05% |  |
| CN(C)CC/C=C1\c2ccccc2Sc2ccc(Cl)cc21 |  | 2.51 µM (active) |

| Compound | activity, negative = inhibition | AC50 |
| --- | --- | --- |
| COC(=O)[C@H](C)NC(=O)[C@@H](C)CO | -0.424% [at 11.4 µM] |  |
| COc1ccc(NC(=O)N2CCCC3(CCN(C(=O)c4cnccn4)CC3)C2)cc1 | 4.29% |  |
| COC(=O)N1CCC2(CCCN(c3ccc(-c4ccccc4)cc3)C2)CC1 | -3.96% |  |
| CC(C)NC[C@@H](O)c1ccc(O)c2ncccc12 | -18.5% [at 11.4 µM] |  |
| Cc1ccc(C(N)=Nc2ccccc2)cc1 |  | 3.16 µM (active) |
| Cc1ccccc1C(=O)NC(NCc1ccco1)C(Cl)(Cl)Cl (stereo not drawn) | -0.249% |  |
| COc1cccc(Cn2c(=O)c(-c3ccccc3)nc3cnc(N(C)C)nc32)c1 | -12.2% |  |
| Cc1ccc(OCC(=O)NNC(=O)c2cccnc2)cc1 | 27.2% |  |
| COc1ccccc1CNC(=O)C/C(C)=N/NC(=O)Cc1ccccc1 | 9.12% |  |
| CCOC(=O)N1CCN(CC(=O)c2ccc3c(c2)CCN3)CC1 | -23.3% |  |
| CNCCC=C1c2ccccc2C=Cc2ccccc21 |  | 5.01 µM (active) |
| CCC(=O)N1CCN(c2ccc(NC(=O)c3cccs3)cc2)CC1 | 1.92% |  |
| CC(=O)OCc1c(C(F)(F)F)nn(C)c1Sc1ccccc1 | -12.7% |  |
| NC1=C2NC=N[C@@H]2N(C/C=C\c2ccccc2)C=N1 | -12.6% [at 11.4 µM] |  |
| O=S(=O)(O)CCCc1cccc2ccccc12 | 7.84% [at 11.4 µM] |  |
| N[C@H](Cn1ccc(=O)n(Cc2ccccc2C(=O)O)c1=O)C(=O)O | 1.32% |  |
| O=C(O)COc1ccc(-c2nccc(-c3cccs3)n2)cc1 | -18.2% |  |
| Cc1ccc(CNC(=O)CCNS(=O)(=O)c2ccc3c(c2)c(=O)n(C)c(=O)n3C)cc1 | -11.3% |  |
| Cc1ccc(C(=O)NC(=S)N2CC(C)OC(C)C2)cc1[N+](=O)[O-] (stereo not drawn) | -2.21% |  |
| CS(=O)(=O)Nc1ccc(C(=O)N2CCN(c3ccccc3)CC2)cc1 | -5.62% |  |
| Cc1[nH]c(N)nc(=S)c1CCC(=O)O | 5.35% [at 11.4 µM] |  |
| Cc1ccc([N+](=O)[O-])cc1N=C(c1cccc([N+](=O)[O-])c1)N1CCOCC1 | -24.8% |  |
| COc1ccc(-c2nc(C(=O)N3CCN(C)CC3)sc2-c2ccc(OC)cc2)cc1 | -10.4% |  |
